Screens from PubChem BioAssay.
Shiga toxin inh: inhibitors of Shiga toxin in Vero cells | Vero cells, Shiga toxin protein synthesis inhibition reporter | inhibition, % at 38.7 µM | actives 9.2% (n = 290,000) | AID 2315; in the data active = inhibition mostly above about 28%, no sharp cut-off; inactive = mostly below about 43%
HCV inh: blocks hepatitis C virus; Huh7.5.1 HCVcc-Cre infection, luciferase reporter, 44 h; Potency, µM (doses to about 41.8 µM), usual class: inhibitors; actives 3.4% (n = 340,000); AID 651820
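A cell-based infection assay in which seeded cells (1,000 per well) receive test compound after 4 h, are inoculated with HCVcc-Cre at approximately 0.5 moi, and are incubated 44 h before luminescence detection.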
Pf growth 48h: P. falciparum growth inhibition at 48 hours (one generation); actives 5.9% (n = 310,000); P. falciparum luciferase growth in erythrocytes, 48 h; AID 504832; Potency, µM (top dose mostly 28.7 µM), most hits filed as inhibitors
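Cell-based growth assay: transgenic P. falciparum expressing firefly luciferase, cultured in red cells within RPMI 1640 containing 0.5% w/v Albumax, 24 mM bicarbonate and gentamycin. A drop in luciferase activity indicates inhibition.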
Cycloheximide cs: counter-screen hit for Shiga toxin inhibitors, cycloheximide; cell reporter, cycloheximide protein synthesis inhibition counterscreen; max response, %; actives 12% (n = 300,000); in the data active = max response mostly above about 13%, no sharp cut-off; inactive = mostly below about 14%; also: read at 38.3 µM for the half of the compounds with a filed dose
AMA1 RON2 block: AMA1-RON2 (P. falciparum) interaction inhibition | AID 720542 | AlphaScreen AMA1-biotinylated RON2 peptide binding | Potency, µM (highest dose often 58.2 µM), actives largely listed as inhibitors | actives 0.2% (n = 360,000); also: nearly all actives have a fitted effect of over 45% in size
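AMA1 (3D7) with his tag at 25 nM final met compounds first, then biotinylated RON2 peptide at 25 nM; detection used donor plus acceptor beads, 10 µg/mL apiece, read by AlphaScreen after 30 min at room temperature.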
Pf growth 96h: P. falciparum growth inhibition at 96 hours. P. falciparum luciferase reporter growth, 96 h. Potency, µM (top dose mostly 28.7 µM), actives largely listed as inhibitors. actives 6.9% (n = 320,000). AID 504834
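Two-generation exposure (96 h) targets delayed-death phenotype. Reporter parasites carrying integrated firefly luciferase, in red cells at 2% hematocrit and 0.05% parasitemia final, kept at 37 C, 5% CO2; luminescence loss indicates inhibition.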
Large screens that a line does not name were inactive. Shown are actives, neighbours in structure and some others; about 21% of the full set was active somewhere. Unless noted, calls follow the shape of the dose curve; as a rule, active = well fitted curve in the direction sought with a large enough effect; inconclusive = small, poorly fitted or top-dose-only effect, or another doubt; inactive = no such curve, though single readings can be large; an effect the other way counts as inactive or inconclusive.

COCCCN1C(=O)/C(=C\c2ccc3c(c2)OCO3)C(C(=O)OC)=C1C	none
c1ccc(C(Cc2nc(-c3ccncc3)no2)c2ccccc2)cc1	HCV inh 7.94µM, Pf growth 48h 7.38µM
Cc1ccc(C(=O)OCCn2cc(C#N)c(=O)[nH]c2=O)cc1	none
Cc1ccc2c(c1C)NC(C)CC2C (stereo not drawn)	Pf growth 48h 13.1µM, Pf growth 96h inconclusive
COc1ccc(N2CCC(CNC(=O)Nc3ccc(C)c(C)c3)C2)cc1 (stereo not drawn)	none
O=C(O)/C=C(/c1ccccc1)C(F)(F)F	none (no result: Shiga toxin inh, Pf growth 48h, Cycloheximide cs, Pf growth 96h)
CCCCOc1ccc(-c2nnc(-c3cc[n+](C)cc3)o2)cc1	Pf growth 48h 0.415µM
Cn1c2ccccc2c(=O)c2ccc(NCCc3cccs3)cc21	HCV inh 11µM (no result: Shiga toxin inh, Pf growth 48h, Cycloheximide cs, Pf growth 96h)
COc1ccccc1-c1cn[nH]c1-c1ccc(OCc2ccc(F)cc2)cc1O	HCV inh inconclusive, Pf growth 48h 13µM, Pf growth 96h 10µM
O=C(NCC1CCCO1)Nc1ccccc1 (stereo not drawn)	none (no result: Pf growth 48h)
CC(OC(=O)/C=C/c1ccc2ccccc2n1)C(=O)NCc1ccccc1 (stereo not drawn)	none (no result: Shiga toxin inh, Cycloheximide cs)
Cc1cc(C)c2nc(N3CCCC(C(=O)NCCN4CCOCC4)C3)sc2c1 (stereo not drawn)	Shiga toxin inh 46, Cycloheximide cs 36
CC(C)(C)[C@H]1C=C(C(=O)Nc2ccccc2)O[C@@H](OCc2ccc(CO)cc2)C1	Pf growth 48h inconclusive, Cycloheximide cs 12, Pf growth 96h inconclusive
Clc1ccc(Cn2c(-c3cccnc3Cl)nc3ccccc32)cc1	HCV inh inconclusive, Pf growth 48h inconclusive, Pf growth 96h inconclusive
Cc1cc(C)cc(OCC(=O)Nc2ccc(CN3CCCCC3)cc2)c1	Pf growth 48h 12µM, Pf growth 96h inconclusive
O=C(Nc1ccccc1Cl)c1ccc2c(=O)n3c(nc2c1)CCC3	none (no result: Shiga toxin inh, Cycloheximide cs)
COc1ccccc1N1CCN(C(=O)c2ccc3c(c2)NC(=O)C(CSCc2ccccc2C)N3)CC1 (stereo not drawn)	Pf growth 48h inconclusive (no result: HCV inh, AMA1 RON2 block)
O=C(O)c1ccc(N/N=C/C2=C(N3CCOCC3)C(=C\c3ccccc3)/CC2)cc1	Shiga toxin inh 74, Pf growth 48h inconclusive, Cycloheximide cs 38
CN(C(=O)CN1C(=O)/C(=C/c2ccccc2F)SC1=S)C1CCS(=O)(=O)C1 (stereo not drawn)	none
CCCn1c(SCC(=O)Nc2ccccc2C(=O)OC)nc2c1c(=O)n(C)c(=O)n2C	HCV inh inconclusive
Cc1ccc(N2C(=O)c3ccccc3NC2c2ccccc2O)cc1 (stereo not drawn)	Shiga toxin inh 79.1, Cycloheximide cs 36.0 (no result: Pf growth 48h)
CCOC(=O)CCCCCN1C(=O)c2cccc3cccc(c23)C1=O	Pf growth 96h 6.57µM
O=C(NCC1CCCO1)/C(=C\c1ccc(Cl)cc1)NC(=O)c1ccccc1 (stereo not drawn)	Pf growth 96h 0.83µM
CC(C)(C)C(=O)Nc1ccc(C(=O)NNC(=O)c2ccccc2)cc1	Shiga toxin inh 78.0, Cycloheximide cs 31.3, Pf growth 96h 13.1µM
NC(=O)CSc1nnc(-c2ccc([N+](=O)[O-])cc2)o1	Cycloheximide cs 19
O=C(c1ccc([N+](=O)[O-])cc1)N1CCN(Cc2ccccc2)CC1	none
c1ccc(-n2ncc3c(NCCN4CCCCC4)ncnc32)cc1	Shiga toxin inh 66, Cycloheximide cs 52
CC(=O)Nc1ccc(C(=O)N2CCCC(c3cc(C(=O)NCc4cccnc4)no3)C2)cc1 (stereo not drawn)	none (no result: Shiga toxin inh, HCV inh, Pf growth 48h, Cycloheximide cs, Pf growth 96h)
CC1=Nc2cc(C(=O)NCCCOC(C)C)ccc2Sc2ccc(C)cc21	Pf growth 48h 7.4µM
COc1cccc(/C=N\NC(=O)Cn2nnc3ccccc32)c1O	Shiga toxin inh 75.5, Cycloheximide cs 27.1
CC(=O)c1ccc(NC(=O)C2=CC(c3ccco3)=NS(=O)(=O)N2C)cc1	Cycloheximide cs 15
Cc1ccc(C(=O)Nc2ccncc2)cc1[N+](=O)[O-]	Pf growth 96h inconclusive
COc1ccccc1CCCNC(=O)C1CCC(=O)N(CCCN2CCCC2=O)C1 (stereo not drawn)	none
CN1CCN(CCCNC(=O)c2ccc(NC(=O)C3=CSCCO3)cc2)CC1	Pf growth 96h inconclusive
O=C(CCNc1cccc(F)c1)c1cc2ccccc2o1	Cycloheximide cs 44, Pf growth 96h inconclusive
O=C(Oc1ccc(Cl)cc1)c1ccc(COC(=O)c2cnccn2)cc1	Shiga toxin inh 87, Cycloheximide cs 40 (no result: Pf growth 48h)
COc1cccc(-c2cnc(C(O)c3ccc(Cl)c(F)c3)[nH]2)c1 (stereo not drawn)	none (no result: Shiga toxin inh, HCV inh, Pf growth 48h, Cycloheximide cs, Pf growth 96h)
COc1ccc(/C=N/NC(=O)c2ccn[nH]2)cc1CSc1ccccn1	Shiga toxin inh 75, Cycloheximide cs 65
CCCOCCN(C(=O)CCl)c1c(CC)cccc1CC	none (no result: HCV inh, Pf growth 48h, AMA1 RON2 block, Pf growth 96h)
C=CCOc1ccc(C(=O)Nc2ccc(OCC)cc2)cc1	Pf growth 96h 4.1µM
O=C(Nc1cccc([N+](=O)[O-])c1)c1ccc(N2CCCC2=O)cc1	none
O=C(Cn1nnc2ccccc21)c1ccc([N+](=O)[O-])cc1	none
CC(C)OC(=O)c1ccc(COC(=O)c2cnccn2)cc1	none
COc1ccc(C(=O)NCC(C)C)c(OC)c1	HCV inh inconclusive, Pf growth 48h inconclusive, Pf growth 96h 9.3µM
